Results on nine compounds are retold here after PubChem BioAssay (NCATS).

Molecules are shown by their SMILES. Records with an inconclusive call do not appear. The source made the active and inactive calls. The call rests on the fitted dose curve; in most records, active means well fitted curve in the direction sought with a large enough effect; inconclusive means small, poorly fitted or top-dose-only effect, or another doubt; inactive means no such curve, though single readings can be large; an effect the other way counts as inactive or inconclusive.

Assay [1] can be described thus: Confirmatory screen GU Rhodamine qHTS for Zika virus inhibitors qHTS (AID 1347157). Further: nearly all actives have a fitted effect of over 70% in size. Further: potency means the concentration at half of the fitted maximal effect. Conditions: purified enzyme assay, Rhodamine110 substrate fluorescence, 15 min; series mostly up to 114 µM. In short, it runs like this:
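Noncovalent NS2B hydrophilic domain/NS3 protease complex (25 nM final) in 10 mM Tris-HCl pH 8.0, 0.01% Tween 20, preincubated 15 min with compounds (up to 114 microM), then 1.5 microM Rhodamine110 substrate. Fluorescence change over 15 min fitted to 4-parameter Hill.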
A general note: qHTS replaces the single test concentration by a dilution series.

Assay [2] relates to Zika virus NS2B-NS3 protease (unlinked complex). The experiment in a line: Primary screen GU Rhodamine qHTS for Zika virus inhibitors: Unlinked NS2B-NS3 protease assay (AID 1347159). Further: nearly all actives have a fitted effect of over 60% in size. Further: potency means the concentration at half of the fitted maximal effect. Conditions: Recombinant ZIKV NS2B-NS3 protease, Rhodamine110 substrate fluorescence; series mostly up to 107 µM. In short, it runs like this: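 Percent inhibition derives from the 15-min fluorescence change (ex 480, em 540 nm), normalized to no-enzyme and no-inhibitor wells. Reactions contained 25 nM NS2B-NS3 complex and 1.5 microM substrate in 10 mM Tris-HCl pH 8.0.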

Assay [3] in a line: Confirmatory screen NINDS Rhodamine qHTS for Zika virus inhibitors (AID 1347161). Further: nearly all actives have a fitted effect of over 60% in size. Further: potency means the concentration at half of the fitted maximal effect. To be noted: purified enzyme assay, Rhodamine110 substrate fluorescence, 15 min; series mostly up to 114 µM. In short, it runs like this:
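Purified linked NS2B-NS3 protease (NS2B hydrophilic domain joined to NS3 protease by flexible linker), 25 nM in 10 mM Tris-HCl pH 8.0, 0.01% Tween 20. Compounds titrated, 15 min preincubation at room temperature; 1.5 microM Rhodamine110 substrate, FITC fluorescence change over 15 min.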

A short description of assay [4]: P-glycoprotein substrates identified in KB-8-5-11 adenocarcinoma cell line, qHTS therapeutic library screen (AID 1346987). Further: nearly all actives have a fitted effect of over 65% in size. To be noted: KB-8-5-11 (P-gp overexpressing) viability, CellTiter-Glo, 72 h; series mostly up to 44.5 µM. The method, boiled down:
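Steps: plate 500 KB-8-5-11 cells/well in DMEM + 10% FCS (colchicine removed); pin compounds in dose-response; incubate 72 h, 37 degree C, 5% CO2; add CellTiter-Glo, 5 min; read luminescence.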

The test system of assay [5] is Zika virus NS2B-NS3 protease (linked construct). The experiment in a line: Primary screen NINDS Rhodamine qHTS for Zika virus inhibitors (AID 1347160). Further: nearly all actives have a fitted effect of over 55% in size. Further: potency means the concentration at half of the fitted maximal effect. To be noted: purified NS2B-NS3 protease, Rhodamine110 substrate fluorescence; series mostly up to 33.1 µM. In short, it runs like this: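 In 10 mM Tris-HCl pH 8.0 containing 0.01% Tween 20, linked NS2B-NS3 protease (25 nM final) is exposed to test compounds for 15 min. Cleavage of 1.5 microM Rhodamine110 substrate is tracked by fluorescence over 15 min.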

Assay [6] has as its system Zika virus NS2B-NS3 protease (unlinked complex). The assay is described as follows: Confirmatory screen GU AMC qHTS for Zika virus inhibitors (AID 1347153).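 Further: enzyme at 25 nM with substrate at 10 µM below its Km of 18.3 µM; potency means the concentration at half of the fitted maximal effect; nearly all actives have a fitted effect of over 70% in size.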 Conditions: Recombinant NS2B-NS3 protease, AMC substrate fluorescence; series mostly up to 111 µM. In short, it runs like this:
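Compounds were preincubated 15 min at room temperature with 25 nM noncovalent NS2B-NS3 protease at pH 8.0; AMC substrate added at 10 microM and 15-min fluorescence gain (340/450 nm) converted to percent inhibition, fitted 4-parameter.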

The test system of assay [7] is Zika virus NS2B-NS3 protease (linked construct). The experiment in a line: 384 well plate NINDS Rhodamine confirmatory qHTS for Zika virus inhibitors (AID 1347164). Further: top concentration of the series differs between compounds; nearly all actives have a fitted effect of over 65% in size. Conditions: rhodamine-110 peptide substrate fluorescence; series mostly up to 100 µM. The method, boiled down:
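Cleavage of Ac-LKRR-Rhodamine 110 (10 microM final) by linked protease (final 5, 30 or 60 nM) was followed as fluorescence at 485/538 nm after 25 min, room temperature, dark. Compounds preincubated ~15 min.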

Assay [8] in a line: Vero cells viability qHTS for Zika virus inhibitors (AID 1347167). To be noted: cytotoxicity counter-screen (Zika); series mostly up to 45.9 µM. In short, it runs like this:
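Cells seeded at 2.5 x 10^5 cells/mL in DMEM with 4% FBS and attached overnight at 37 degrees C, then exposed to compound for 24 to 48 hours. Viability read as ATP content by CellTiter Glo luminescence.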

Regarding `COc1cc2c(c(OC)c1O)C(c1ccc(O)cc1)C1C(=O)OC3C(COC(=O)C1=C2)OC(CO)(OC1OC(COC(=O)/C=C/c2ccc(OC4OC(C)C(O)C(O)C4O)cc2)C(O)C(O)C1O)C3O` (stereo not given), the Potency in assay [1] and in assay [3] was 7.44 µM (active) throughout. Besides, in assay [2], the Potency entry is “inactive”.
Regarding `CC(C)=CCC(O)[C@](C)(O)C1[C@H](O)C[C@@]2(C)C3CC=C4C(C[C@H](O)[C@@H](O[C@@H]5O[C@H](CO)[C@@H](O)[C@H](O)[C@H]5O)C4(C)C)[C@]3(C)C(=O)C[C@]12C` (stereo not given in full), the Potency result in assay [4] and in assay [5] was “inactive” throughout.
On to `CC/C=C\C(O)C(O)C1=C(C)C(=O)C2(O1)C(=O)NC(OC)(C(=O)c1ccccc1)C2O` (stereo not given), for which the Potency result in assay [4] and in assay [5] was “inactive” throughout.
As for `COc1cc(C(O)C2COC(c3ccc(OC4OC(CO)C(O)C(O)C4O)c(OC)c3)C2CO)ccc1O` (stereo not given), the Potency result in assay [4] and in assay [5] was “inactive” in each case.
For `O=C(O)CCc1cccc(O)c1O[C@@H]1O[C@H](CO)[C@@H](O)[C@H](O)[C@H]1O`, the Potency entry in assay [4] and in assay [5] was “inactive” in each case.
Regarding `Cn1cc(-c2c[nH]c3ncnc(N4CCOCC4)c23)cn1`, the Potency result in assay [1], in assay [2] and in assay [3] was “inactive” in each case.
In the case of `CC(C)[C@@H](C(=O)O)N1Cc2c(cc(O)c3c2O[C@]2(C3)[C@H](C)CCC3C(C)(C)[C@H](O)[C@H](O)C[C@@]32C)C1=O` (stereo not given in full), in assay [4], the Potency result is “inactive”. The Potency in assay [5] was 7.94 µM (active).
Take `CC(=O)OC/C(=C/C(=O)O)CC[C@@H]1C(C)=CC(=O)[C@@H]2C(C)(C)CCC[C@@]12C`: the Potency entry in assay [4] and in assay [5] was “inactive” throughout.
For the compound `O=C(O)CC1CCC(c2ccc(-c3ccc(Nc4ccc(C(F)(F)F)nc4)cn3)cc2)CC1` (stereo not given), the Potency in assay [6] was 44.1 µM (active); in assay [1], 4.41 µM (active); in assay [2], 6.31 µM (active); in assay [5] it was 10 µM (active); in assay [3] it was 4.41 µM (active). Moreover, the Potency entry in assay [7] was “inactive”. In addition, the compound was classed as inactive in assay [8].
